# Screen size: about 5,500 compounds; about 2,000 (36%) were called active. Inconclusive results (about 18%) are left out. The list shows a part of the results. A number with no mark means an inactive call. No stated cut-off is given here; in the data, active means normalized growth mostly below about 0.91 (no sharp cut-off); inconclusive means no clear call, values can overlap the other calls; inactive means mostly above about 0.92.
# Experiment: chemical genetic growth profiling, strain panel (AID 1159580);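 further: tested at 20 µM; growth read once vehicle control cultures reached saturation at 30 °C; 1 = growth at the plate median or of vehicle wells; lower values mean less growth of the strain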
# Conditions: growth OD
structure (smiles),measurement,setting,value
C#C[C@]1(O)CCC2C3CCC4=CC(=O)CC[C@@H]4C3CC[C@@]21C (some centres undefined),normalized growth,"S. cerevisiae deletion strains, locus YJR066W, strain TOR1, active compounds read low",0.909
same,normalized growth,"S. cerevisiae deletion strains, locus YKL009W, strain mrt4, active compounds read low",0.954
same,normalized growth,"S. cerevisiae deletion strains, locus YKL068W, active compounds read low",0.989
same,normalized growth,"S. cerevisiae deletion strains, locus YKL085W, strain MDH1 (second series), active compounds read low",0.986
same,normalized growth,"S. cerevisiae deletion strains, locus YKL085W, strain MDH1, active compounds read low",0.986
same,normalized growth,"S. cerevisiae deletion strains, locus YKL160W, strain elf1, active compounds read low",1.01
same,normalized growth,"S. cerevisiae deletion strains, locus YKL190W, strain CNB1, active compounds read low",0.977
same,normalized growth,"S. cerevisiae deletion strains, locus YKR001C, strain vps1, active compounds read low",0.946
same,normalized growth,"S. cerevisiae deletion strains, locus YKR026C, strain gcn3, active compounds read low",0.979
same,normalized growth,"S. cerevisiae deletion strains, locus YKR091W, strain srl3, active compounds read low",0.982
same,normalized growth,"S. cerevisiae deletion strains, locus YLL001W, strain dnm1, active compounds read low",0.972
same,normalized growth,"S. cerevisiae deletion strains, locus YLL026W, active compounds read low",0.994
same,normalized growth,"S. cerevisiae deletion strains, locus YLL041C, strain sdh2, active compounds read low",0.974
same,normalized growth,"S. cerevisiae deletion strains, locus YLR027C, strain aat2, active compounds read low",0.983
same,normalized growth,"S. cerevisiae deletion strains, locus YLR039C, strain RIC1, active compounds read low",0.862
same,normalized growth,"S. cerevisiae deletion strains, locus YLR058C, strain SHM2, active compounds read low",0.989
same,normalized growth,"S. cerevisiae deletion strains, locus YLR102C, strain apc9, active compounds read low",0.978
same,normalized growth,"S. cerevisiae deletion strains, locus YLR113W, strain HOG1, active compounds read low",0.958
same,normalized growth,"S. cerevisiae deletion strains, locus YLR221C, strain rsa3, active compounds read low",0.991
same,normalized growth,"S. cerevisiae deletion strains, locus YLR258W, strain gsy2, active compounds read low",0.993
same,normalized growth,"S. cerevisiae deletion strains, locus YLR262C, strain YPT6 (second series), active compounds read low",0.916
same,normalized growth,"S. cerevisiae deletion strains, locus YLR262C, strain YPT6, active compounds read low",0.818
same,normalized growth,"S. cerevisiae deletion strains, locus YLR268W, strain sec22, active compounds read low",0.94
same,normalized growth,"S. cerevisiae deletion strains, locus YLR320W, strain mms22, active compounds read low",0.98
same,normalized growth,"S. cerevisiae deletion strains, locus YLR330W, strain CHS5, active compounds read low",0.995
same,normalized growth,"S. cerevisiae deletion strains, locus YLR342W, strain FKS1 (second series), active compounds read low",0.923
same,normalized growth,"S. cerevisiae deletion strains, locus YLR342W, strain FKS1, active compounds read low",0.976
same,normalized growth,"S. cerevisiae deletion strains, locus YLR357W, strain rsc2, active compounds read low",0.988
same,normalized growth,"S. cerevisiae deletion strains, locus YLR370C, strain arc18, active compounds read low",0.969
same,normalized growth,"S. cerevisiae deletion strains, locus YLR371W, strain rom2, active compounds read low",0.983
same,normalized growth,"S. cerevisiae deletion strains, locus YLR384C, strain iki3, active compounds read low",0.982
same,normalized growth,"S. cerevisiae deletion strains, locus YLR418C, strain cdc73, active compounds read low",0.915
same,normalized growth,"S. cerevisiae deletion strains, locus YML016C, strain PPZ1, active compounds read low",0.991
same,normalized growth,"S. cerevisiae deletion strains, locus YML032C, strain rad52, active compounds read low",0.978
same,normalized growth,"S. cerevisiae deletion strains, locus YML120C, strain ndi1, active compounds read low",0.977
same,normalized growth,"S. cerevisiae deletion strains, locus YML124C, strain tub3, active compounds read low",0.98
same,normalized growth,"S. cerevisiae deletion strains, locus YMR058W, strain fet3, active compounds read low",0.965
same,normalized growth,"S. cerevisiae deletion strains, locus YMR078C, strain ctf18, active compounds read low",0.964
same,normalized growth,"S. cerevisiae deletion strains, locus YMR125W, strain sto1, active compounds read low",0.995
same,normalized growth,"S. cerevisiae deletion strains, locus YMR129W, active compounds read low",0.974
same,normalized growth,"S. cerevisiae deletion strains, locus YMR205C, strain PFK2, active compounds read low",0.985
same,normalized growth,"S. cerevisiae deletion strains, locus YMR223W, strain ubp8, active compounds read low",0.971
same,normalized growth,"S. cerevisiae deletion strains, locus YMR231W, strain pep5, active compounds read low",0.981
same,normalized growth,"S. cerevisiae deletion strains, locus YMR307W, strain GAS1, active compounds read low",0.874
same,normalized growth,"S. cerevisiae deletion strains, locus YNL067W, strain RPL9B, active compounds read low",0.969
same,normalized growth,"S. cerevisiae deletion strains, locus YNL071W, strain lat1, active compounds read low",0.964
same,normalized growth,"S. cerevisiae deletion strains, locus YNL128W, strain TEP1, active compounds read low",0.992
same,normalized growth,"S. cerevisiae deletion strains, locus YNL183C, strain NPR1, active compounds read low",0.924
same,normalized growth,"S. cerevisiae deletion strains, locus YNL209W, strain ssb2, active compounds read low",0.997
same,normalized growth,"S. cerevisiae deletion strains, locus YNL233W, strain BNI4, active compounds read low",0.996
same,normalized growth,"S. cerevisiae deletion strains, locus YNL248C, strain rpa49, active compounds read low",0.985
same,normalized growth,"S. cerevisiae deletion strains, locus YNL250W, strain rad50, active compounds read low",0.981
same,normalized growth,"S. cerevisiae deletion strains, locus YNL271C, strain bni1, active compounds read low",0.964
same,normalized growth,"S. cerevisiae deletion strains, locus YNL298W, strain CLA4, active compounds read low",0.976
same,normalized growth,"S. cerevisiae deletion strains, locus YNL307C, strain MCK1, active compounds read low",0.902 (active)
same,normalized growth,"S. cerevisiae deletion strains, locus YNL322C, strain KRE1 (second series), active compounds read low",0.98
same,normalized growth,"S. cerevisiae deletion strains, locus YNR049C, strain mso1, active compounds read low",0.984
same,normalized growth,"S. cerevisiae deletion strains, locus YNR052C, strain pop2, active compounds read low",0.97
same,normalized growth,"S. cerevisiae deletion strains, locus YOL006C, strain TOP1, active compounds read low",0.919
same,normalized growth,"S. cerevisiae deletion strains, locus YOL012C, strain htz1",1.68
same,normalized growth,"S. cerevisiae deletion strains, locus YOL147C, strain pex11, active compounds read low",0.983
same,normalized growth,"S. cerevisiae deletion strains, locus YOR001W, strain rrp6, active compounds read low",0.943
same,normalized growth,"S. cerevisiae deletion strains, locus YOR061W, strain CKA2, active compounds read low",0.985
same,normalized growth,"S. cerevisiae deletion strains, locus YOR069W, strain VPS5, active compounds read low",0.988
same,normalized growth,"S. cerevisiae deletion strains, locus YOR070C, strain gyp1, active compounds read low",0.986
same,normalized growth,"S. cerevisiae deletion strains, locus YOR080W, strain dia2, active compounds read low",0.994
same,normalized growth,"S. cerevisiae deletion strains, locus YOR083W, strain WHI5, active compounds read low",1.03
same,normalized growth,"S. cerevisiae deletion strains, locus YOR106W, strain vam3, active compounds read low",0.999
same,normalized growth,"S. cerevisiae deletion strains, locus YOR136W, strain idh2, active compounds read low",0.997
same,normalized growth,"S. cerevisiae deletion strains, locus YOR144C, strain elg1, active compounds read low",0.98
same,normalized growth,"S. cerevisiae deletion strains, locus YOR184W, strain ser1, active compounds read low",0.848 (active)
same,normalized growth,"S. cerevisiae deletion strains, locus YOR231W, strain MKK1, active compounds read low",0.984
same,normalized growth,"S. cerevisiae deletion strains, locus YOR265W, strain rbl2, active compounds read low",0.983
same,normalized growth,"S. cerevisiae deletion strains, locus YOR270C, strain vph1, active compounds read low",0.901
same,normalized growth,"S. cerevisiae deletion strains, locus YOR290C, strain snf2, active compounds read low",0.981
same,normalized growth,"S. cerevisiae deletion strains, locus YOR316C, strain cot1, active compounds read low",0.978
same,normalized growth,"S. cerevisiae deletion strains, locus YPL051W, strain arl3, active compounds read low",0.986
same,normalized growth,"S. cerevisiae deletion strains, locus YPL055C, strain LGE1, active compounds read low",0.997
same,normalized growth,"S. cerevisiae deletion strains, locus YPL078C, strain atp4, active compounds read low",0.974
same,normalized growth,"S. cerevisiae deletion strains, locus YPL106C, strain sse1, active compounds read low",1.06
same,normalized growth,"S. cerevisiae deletion strains, locus YPL240C, strain hsp82, active compounds read low",0.991
same,normalized growth,"S. cerevisiae deletion strains, locus YPL241C, strain CIN2, active compounds read low",0.996
same,normalized growth,"S. cerevisiae deletion strains, locus YPL256C, strain CLN2, active compounds read low",0.942
same,normalized growth,"S. cerevisiae deletion strains, locus YPR119W, strain clb2, active compounds read low",0.982
same,normalized growth,"S. cerevisiae deletion strains, locus YPR141C, strain kar3, active compounds read low",0.982
same,normalized growth,"S. cerevisiae deletion strains, locus YPR163C, strain tif3, active compounds read low",0.986
same,normalized growth,"S. cerevisiae deletion strains, locus YPR167C, strain met16, active compounds read low",0.977
same,normalized growth,"S. cerevisiae deletion strains, strain wtn01, active compounds read low",0.962
same,normalized growth,"S. cerevisiae strains, strain wild type, active compounds read low",0.986

# Source: PubChem BioAssay AID1159580 (chemical genetic matrix, 2015)
